test system: Scedosporium aurantiacum CBS 136046; assay: growth inhibition relative to DMSO control (OD600); higher = more antifungal activity, active = 80 or more; extreme values may be limits of the assay; settings: 5 µM; 72 h; 37 °C
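Further: conidia screened in RPMI 1640 medium under 5% CO2, growth read by spectrophotometer, medium with 0.5% DMSO serving as the untreated reference.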

Growth inhibition, active:
Clc1ccc(COC(Cn2ccnc2)c2ccc(Cl)cc2Cl)c(Cl)c1 (stereo not drawn) 80.6%, Cc1cc(-c2ccccc2)c(C(=O)C(=O)Nc2ccc(N3CCN(c4ncc(F)cn4)CC3)cc2)n1C 81.8%

Growth inhibition, inactive:
O=c1nc(N2CCN(CC3CCCCC3)CC2)sc2c([N+](=O)[O-])cc(C(F)(F)F)cc12 28.5%, O=C(O)COc1cccc2c1CC[C@](O)(COC(=O)N(c1ccccc1)c1ccccc1)C2 0.943%, COc1cc2c(O)c3c(c(-c4ccc5c(c4)OCO5)c2cc1OC)C(=O)OC3 25%, CC(C)c1cc2c(cc1S(=O)(=O)O)[C@@]1(C)CCC[C@@](C)(C(=O)O)[C@@H]1CC2 30%, Nc1nc(F)nc2c1ncn2[C@H]1O[C@@H](CO)[C@H](O)[C@@H]1O 33.8%, CCCCc1ccc(-c2nc(C)c(C(=O)OC)s2)cc1 12.4%, Nc1nc(N)c2c(Sc3ccccc3)cccc2n1 18%, O=C(NCc1ncc(C(F)(F)F)cc1Cl)c1c(Cl)cccc1Cl 0%, O=C(O)/C=C/C=C/c1cccc(Oc2cc(Cl)cc(Cl)c2)c1 13.8%, C[C@H]1CC[C@@]2(O)C(C)(C)[C@@H]3CC[C@@]2(C)[C@H]1C3 12.7%, c1cnc(NCc2ccc(CNc3ncccn3)cc2)nc1 10.1%, Cc1cc(Nc2ccc(F)cc2)nc(SCc2nc3ccccc3[nH]2)n1 0%, O=C(CCCC(F)(F)F)N1CCC(c2nc(-c3nccs3)no2)CC1 4.66%, CO/N=C(\C(=O)N[C@@H]1C(=O)N2C(C(=O)OCOC(=O)C(C)(C)C)=C(/C=C\c3scnc3C)CS[C@H]12)c1csc(N)n1 0%, O=C(NCc1ccc2c3c(cccc13)C(=O)N2)c1cccs1 17%, O=C(/C(=C/c1ccc(Cl)cc1Cl)n1ccnc1)c1ccc(Cl)cc1 59.4%, O=C(NC1CCCc2c1[nH]c1ccc(Cl)cc21)c1ccccn1 (stereo not drawn) 15.1%, CN(C)CC(=O)Nc1ccc2[nH]c(=O)c3ccccc3c2c1 6.77%, O=C(O)CSc1cc(NS(=O)(=O)c2cccc3cccnc23)c2ccccc2c1O 20.8%, CC(C)/N=c1\cc2n(-c3ccc(Cl)cc3)c3ccccc3nc-2cc1Nc1ccc(Cl)cc1 24.6%, Cc1nc(Nc2ccc(F)cc2)nc(N2CCc3ccccc3C2C)c1C (stereo not drawn) 25.2%, CCc1cc(O)c(Oc2ccc(C(N)=O)cc2F)cc1F 29.4%, CC[C@@H]1C(=O)OC[C@@H]1Cc1cncn1C 0%, Nc1nc(-c2ccccc2)nc2c1ncn2[C@@H]1O[C@H](COS(=O)(=O)NC(=O)c2ccccc2O)[C@@H](O)[C@H]1O 30%, Oc1c(C(Nc2nc3ccccc3s2)c2ccc(OC(F)F)cc2)ccc2cccnc12 (stereo not drawn) 12%, CCCCc1ccc(-c2cc(C(=O)O)cc(-c3ccc(Cl)cc3)n2)cc1 37.3%, CC[C@H](NC(=O)[C@H](C)NC)C(=O)N1C[C@@H](O)C[C@H]1Cc1c(-c2[nH]c3cc(F)ccc3c2C[C@@H]2C[C@H](O)CN2C(=O)[C@H](CC)NC(=O)[C@H](C)NC)[nH]c2cc(F)ccc12 6.5%, CCc1nc2ccccn2c1C(=O)NCc1ccccc1 13%, CC[C@@]1(O)C(=O)OCc2c1cc1n(c2=O)Cc2cc3c([N+](=O)[O-])cccc3nc2-1 22.2%, CC(=N)N1CC[C@H](SC2=C(C(=O)O)N3C(=O)[C@@H]([C@@H](C)O)[C@H]3C2)C1 5.55%, O=C(c1ccccc1)N1CCN(c2ccccc2NC(=O)C(Cl)(Cl)Cl)CC1 33.8%, O=C1CCC(N2C(=O)c3ccccc3C2=O)C(=O)N1 (stereo not drawn) 22.9%, OB1OCc2c1ccc(Cl)c2F 0.00748%, CCc1cc(Cc2cnc(N)nc2N)cc2c1N(C)CCC2C (stereo not drawn) 16.8%, COc1c(F)c(F)cc2c(=O)c(C(=O)O)cn(C3CC3)c12 43.8%, C[C@@H](c1nc(-c2ccc(C#N)cc2)cs1)[C@](O)(Cn1cncn1)c1ccc(F)cc1F 60.6%
